Measurements published in PubChem BioAssay (NCI).
The panel holds about 83,000 compounds, 20% with a hit somewhere; the sample as a whole holds those more often.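 Assay: single dose, 48 h. Readout: percent growth (0 = no net growth; negative = cell death). Active: <10.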 A number with no mark means an inactive call. Calls of active or inactive are those of the source.

system: HL-60(TB) leukemia; assay: NCI-60 one-dose screen, 48 h (100 = growth as untreated, 0 = no growth, -100 = all killed); details: 10 µM unless noted

| SMILES | growth |
| --- | --- |
| C=C(C)[C@@H]1CC[C@]2(COCCCNCCC#N)CC[C@]3(C)[C@H](CC[C@@H]4[C@@]5(C)CC[C@H](OCCCNCCC#N)C(C)(C)[C@@H]5CC[C@]43C)[C@@H]12 | 0.0603% (active) |
| CNC(=O)c1c(NC(=O)c2ccccc2C(F)(F)F)sc2c1CCC(=O)C2 | -10.5% (active) |
| COc1cc(-c2nc(-c3ccccc3)[nH]c2-c2ccnc(NCCCNS(=O)(=O)c3ccc(C)cc3)n2)ccc1F | 93.4% |
| O=C(COc1ccc(/C=C2\C(=O)Nc3ccc(Cl)cc32)cc1)Nc1ccc(Cl)cc1 | 57.6% |
| O=C(NCCN1CCCC1)c1ccc(-c2nc3ccc4[nH]ncc4c3c3c2CCCC3)cc1 | -49.8% (active) |
| O=C(Nc1cccc(C(F)(F)F)c1)c1cc(-c2ccc(F)cc2F)ccc1O | -40.7% (active) |
| CCOC(=O)c1c(NC(=O)c2ccc(C(F)(F)F)cc2)sc2c(CN3CCN(C)CC3)c(O)ccc12 | -36.8% (active) |
| O=C1c2cc(Br)ccc2-n2c1nc1cc(Br)ccc1c2=O | 80% |
| CC(=O)Oc1ccccc1C(=O)Nc1ccc(C(=O)/C=C/c2ccncc2)cc1 | 7.33% (active) |
| CCOC(=O)c1csc(NC(=O)CSc2nc3sc4c(c3c(=O)n2-c2ccc(Cl)cc2)CCCC4)n1 | 92.1% |
| COc1ccccc1Cn1cc(C#N)c(N)c1C(=O)c1ccc(Br)cc1 | 92.8% |
| O=[N+]([O-])c1ccc(O)c2ncccc12 | -5.62% (active) |
| O=C1[C@H]2Cc3c([nH]c4ccccc34)[C@@H](c3c(Cl)cccc3Cl)N2C(=O)CN1C1CCN(Cc2ccccc2)CC1 | 65.7% |
| CC(Nc1c(C#N)cnc2ccc(-c3cnc(N)nc3)cc12)c1ccccc1 (stereo not given) | 20.1% |
| COc1ccccc1-n1cc(C#N)c(N)c1C(=O)c1ccc(C)cc1 | 56.7% |
| C#C[C@]1(O)CC[C@H]2[C@@H]3CC=C4c5sc(Nc6cc(Cl)ccn6)nc5CC[C@]4(C)[C@H]3CC[C@@]21C | 2.68% (active) |
| CC[C@@](C)(NC(=O)C(C)(C)NC(=O)[C@@H](NC(=O)[C@@H]1CCCN1C(=O)C(C)(C)NC(=O)[C@H](CC(C)C)NC(=O)CNC(=O)C(C)(C)NC(=O)[C@@H](NC(=O)C(C)(C)NC(=O)[C@H](CCC(N)=O)NC(=O)[C@H](C)NC(=O)C(C)(C)NC(=O)[C@H](C)NC(=O)C(C)(C)NC(=O)[C@@H]1CCCN1C(=O)C(C)(C)NC(C)=O)C(C)C)C(C)C)C(=O)N[C@@H](CCC(N)=O)C(=O)N[C@@H](CCC(N)=O)C(=O)N[C@H](CO)Cc1ccccc1 | -50.8% [4.25 µM] (active) |
| COc1ccc(C(=O)c2c(N)c(C#N)cn2-c2ccc(Cl)cc2Cl)cc1 | 84.7% |
| C#C[C@]1(O)CC[C@H]2[C@@H]3CC=C4c5sc(Nc6ccc(Cl)cn6)nc5CC[C@]4(C)[C@H]3CC[C@@]21C | 6.4% (active) |
| COC1=C(c2ccccc2)C(=O)C(OC)=C(c2ccccc2)C1=O | 5.79% (active) |

| SMILES | growth |
| --- | --- |
| CCC(C)[C@H]1OC(=O)[C@H](C(C)C)N(C)C(=O)[C@@H](C(C)C)OC(=O)[C@H](C(C)C)N(C)C(=O)[C@@H](C(C)CC)OC(=O)[C@H](C(C)C)N(C)C1=O (stereo not given in full) | -47.7% (active) |
| CN1CCN(c2ccc(Nc3nc(NCCCNS(=O)(=O)c4cccc(F)c4)c4sccc4n3)cc2)CC1 | -48.7% (active) |
| COc1ccc(-c2nc3cccc(O)c3c(=O)n2Cc2ccccc2)cc1COc1ccc(NC(C)=O)cc1 | 45.4% [3 µM] |
| Nc1nc(N)c2c(n1)NC(c1ccccc1)CC(c1ccc(Nc3nc(NCCO)nc(Nc4ccc(Cl)cc4)n3)cc1)=N2 (stereo not given) | 2.55% (active) |
| O=C1/C(=C/c2cc(F)cc(F)c2)Cc2cc3c(cc21)OCO3 | 3.69% (active) |
| C#Cc1nc(/C=C/CCCCCCC(=O)NO)cs1 | -64.8% (active) |
| O=C(Nc1cc(F)cc2cccnc12)c1cnc(N2CCOCC2)cn1 | 36.9% |
| COc1cc(/C=N/n2cnc3oc(-c4ccccc4)cc3c2=N)cc(CN2CCOCC2)c1O | 88.9% |
| Cc1c(C(=O)/C=C/c2ccc(Cl)cc2)nnn1-c1ccc2oc(=O)ccc2c1 | 92.9% |
| Nc1cc(-c2c[nH]c3ccc(Cl)cc23)nc2cc(-c3c[nH]c4ccc(Cl)cc34)nn12 | 43.9% |
| COc1ccc2c(c1)c(CC(=O)[Se]CC(=O)O)c(C)n2C(=O)c1ccc(Cl)cc1 | 53.7% |
| CC1=C(C)C(=O)C(Nc2cccc(C(F)(F)F)c2)=C(Cl)C1=O | 38.5% |
| Fc1ccc(-c2nc(C(Cl)Cl)nc3cc(-c4ccccc4)nn23)cc1 | -8.76% (active) |
| CCCC/C(=C\c1ccc(O)c(O)c1)C(=O)NC(Cc1ccccc1)C(=O)C(=O)NCCc1ccc(OC)cc1 (stereo not given) | 92.5% |
| C#Cc1nc(C2=C(C)C(OC(C)=O)/C(=N/OC(C)=O)C2)cs1 (stereo not given) | -43.9% (active) |
| C/C(=N/Nc1nc(N/N=C(/C)c2ccc([N+](=O)[O-])cc2)nc(N2CCOCC2)n1)c1ccc([N+](=O)[O-])cc1 | 92.6% |
| C[C@H]1OCC2(CCN(c3cnc(C(=O)Nc4cc(F)cc5cccnc45)cn3)CC2)[C@H]1N | 18.9% |
| C=CCn1c(SCC(=O)c2ccc(OC)cc2)nnc1-c1ccc(OC)cc1 | 90.8% |
| COc1ccc(C(=O)c2cc(C(=O)/C=C/c3c(Cl)cccc3Cl)c3cc(C)ccn23)cc1 | 101% |
| COc1ccc([C@H]2c3[nH]c4ccccc4c3C[C@@H]3C(=O)N(C4CCN(Cc5ccccc5)CC4)CC(=O)N23)c(OC)c1 | 50.7% |
